Screening data from PubChem BioAssay.
A selection: hits, their analogues and other compounds. The true share with any hit is near 0.91%.
Prostate diff: activators of LNCaP prostate cell differentiation, primary screen, flow cytometry side scatter; 4 d; side scatter shift, % at 10 µM; 0.56% of 24,000 active;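 active = side scatter shift above 30%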;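 also: androgen-responsive LNCaP prostate cancer cells in charcoal-stripped serum medium; higher shift means more granular cells and more differentiation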
QS inhibitor: S. aureus quorum sensing inhibitors, primary screen, RNAIII-GFP reporter, flow cytometry; 0.3% of 24,000 active; AID 527, 2006; S. aureus RN6390 RNAIII-GFP reporter, AIP-induced, flow cytometry 3 h; inhibition, % at 2 µM;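 active = share of bacteria positive for the green fluorescent reporter and its mean brightness both inhibited by 50% or more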
Of the large screens only hits and unclear results are named; the others gave an inactive call.

Cc1ccnc(-n2c(-c3ccco3)nc3ccccc3c2=O)c1	none
O=C(COc1ccc2ccccc2c1)N1CCN(C2CCN(Cc3ccccc3)CC2)CC1	Prostate diff 46
CCCNS(=O)(=O)c1ccc(OCC(=O)N2CCN(Cc3ccccc3)CC2)cc1	none
